# The list is not random: actives were taken first. Their share in the collection is about 18%.
# DT40 TDP1 no CPT: qHTS for Inhibitors of human tyrosyl-DNA phosphodiesterase 1 (TDP1): qHTS in cells in absence of CPT; AID 686978, 2013; Potency, µM (series often up to 46.2 µM), most hits filed as inhibitors; hit rate 15% among 420,000; DT40 Tdp1-/- hTDP1 cells, no CPT, ATP luminescence, 48 h; further: nearly all actives have a fitted effect of over 55% in size
#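 Chicken DT40 Tdp1-/- cells stably complemented with human TDP1 were seeded at 400 cells/well with DMSO in place of 20 nM camptothecin. After compound pinning, cells grew at least 48 hr at 37 °C; viability read by CellTiter-Glo luminescence.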
# DT40 TDP1 CPT: growth inhibition of DT40 Tdp1-/-;hTDP1 cells with camptothecin (screen for TDP1 inhibitors). chicken DT40 Tdp1-/-;hTDP1 cells + 20 nM CPT, ATP luminescence, 48 h. hit rate 12% among 420,000. Potency, µM (doses to about 46.2 µM), most hits filed as inhibitors; further: nearly all actives have a fitted effect of over 55% in size
#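 Cell growth measured by CellTiter-Glo luminescence after a minimum 48 h, 37 C compound exposure with 20 nM CPT in Tdp1-knockout DT40 cells stably expressing hTDP1, seeded 400/well; qHTS titration format.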
# IL1B secr inh: inhibitors of inflammasome signaling (IL-1 beta secretion) | THP-1 LPS/ATP IL-1B secretion, AlphaLISA, 16 h; hits give low values | activity change, % at 57.5 µM | AID 743279 | hit rate 4.7% among 360,000; in the data active means activity change below about -50%; inconclusive means mostly about -30% to -49%
#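 Secreted IL-1B measured by AlphaLISA bead assay after 16 h compound exposure of THP-1 cells; compounds (final up to 57.5 uM) added 1 h before LPS (250 ng/mL) and ATP (1.25 mM) stimulation; lower signal means less secretion.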
# TGFb SMAD3 inh: inhibitors of TGF-b signaling; HepG2 CAGA-GFP TGF-b/SMAD3 reporter, GFP fluorescence, 18 h; TGF-beta stimulated, 500 pg/mL final; Potency, µM (series often up to 46.1 µM), hits mostly inhibitors; hit rate 1.2% among 410,000; further: nearly all actives have a fitted effect of over 65% in size
#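 HEPG2 CAGA-GFP cells (1000/well, DMEM with 1% FBS) were pre-incubated 2 h at 37 degrees C, given compound by pin tool, then stimulated with TGF-beta at 500 pg/mL final for 18 h before per-cell GFP fluorescence imaging.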
# TDP1 block: blocks human tyrosyl-DNA phosphodiesterase 1. hit rate 0.28% among 350,000. recombinant TDP1, AlphaScreen DNA substrate cleavage. Potency, µM (highest dose often 130 µM), hits mostly inhibitors; further: nearly all actives have a fitted effect of over 40% in size
# Target sequence (Q9NUW8 whole entry, looked up): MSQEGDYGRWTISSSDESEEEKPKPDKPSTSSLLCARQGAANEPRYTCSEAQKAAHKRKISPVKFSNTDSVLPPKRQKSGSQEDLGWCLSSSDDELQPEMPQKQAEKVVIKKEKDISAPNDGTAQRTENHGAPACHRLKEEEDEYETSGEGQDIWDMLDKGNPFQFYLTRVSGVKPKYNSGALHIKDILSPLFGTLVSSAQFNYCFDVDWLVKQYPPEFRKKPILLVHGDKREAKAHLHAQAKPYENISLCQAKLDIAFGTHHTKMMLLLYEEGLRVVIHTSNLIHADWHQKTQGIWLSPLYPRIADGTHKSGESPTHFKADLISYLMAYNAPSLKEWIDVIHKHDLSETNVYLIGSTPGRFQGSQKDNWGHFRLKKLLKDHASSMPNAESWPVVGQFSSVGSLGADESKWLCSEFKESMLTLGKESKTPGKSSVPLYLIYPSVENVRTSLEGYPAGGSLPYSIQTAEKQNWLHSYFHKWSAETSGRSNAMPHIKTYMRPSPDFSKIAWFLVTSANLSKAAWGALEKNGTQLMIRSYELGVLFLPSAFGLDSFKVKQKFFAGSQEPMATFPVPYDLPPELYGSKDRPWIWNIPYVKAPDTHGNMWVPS
#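 Recombinant human Tdp1 (E. coli-expressed, 1 nM final) preincubated with compounds 15 min at room temperature, then 5'-biotin/3'-phosphotyrosine-FITC DNA substrate (15 nM final) added for 5 min. AlphaScreen beads (10 ug/ml final) added 10 min; cleavage lowers signal.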
# HepG2 viability: HepG2 cytotoxicity, counter-screen for TGF-b inhibitors. HepG2 CAGA-GFP viability, ATP luminescence, 18 h. Potency, µM (highest dose often 46.1 µM), actives largely listed as cytotoxic. hit rate 0.76% among 410,000. AID 588856
#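 CellTiter-Glo luminescence gave cytotoxicity after 18 hours at 37 degrees C. The cells were HepG2 CAGA-GFP in 1% FBS DMEM, stimulated with 500 pg/mL TGF-beta after compound addition. %Activity was normalised to no-cell wells (complete cell-killing) and DMSO (no toxicity), and curves were fitted and classified.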
# A number is an active result; . = inactive; ? = inconclusive; / = no result shown; [ ] = another dose, or the depositor's remark. Unless noted, the call rests on the fitted dose curve; in most records, active means well fitted curve in the direction sought with a large enough effect; inconclusive means small, poorly fitted or top-dose-only effect, or another doubt; inactive means no such curve, though single readings can be large; an effect the other way counts as inactive or inconclusive.
SMILES,DT40 TDP1 no CPT,DT40 TDP1 CPT,IL1B secr inh,TGFb SMAD3 inh,TDP1 block,HepG2 viability
COc1ccc(N2Cc3cccc(C(=O)N4CCN(C(=O)c5ccco5)CC4)c3C2=O)cc1,.,.,.,.,11µM,.
Cc1cccc(Cn2cc(S(=O)(=O)c3ccccc3)c(=O)c3cc(F)c(N4CCOCC4)cc32)c1,23µM,26µM,/,.,.,.
CCN(CC(=O)Nc1ccccc1C(F)(F)F)C(=O)c1ccccc1Cc1ccccc1,20.6µM,?,.,.,/,.
CCc1cccc(NC(=O)c2cc3c(=O)n(Cc4ccccc4)ccc3nc2C)c1,?,?,/,?,.,.
CC1(Oc2cccc(F)c2)CCN(Cc2ccc(-c3ccccc3)o2)C1 (stereo unspecified),?,23.1µM,.,?,/,.
C=C1C(=O)OC(CCCCCCCC)C1C(=O)O (stereo unspecified),/,/,/,/,.,/
Cc1ccc(C(=O)Nc2ccc(S(=O)(=O)N(Cc3ccccc3)c3ccccc3)cc2)cc1,23µM,16µM,/,.,.,.
Cc1ccc2nc(-c3ccc(SCC(=O)Nc4ccc5c(c4)OCCO5)nc3)[nH]c2c1,.,?,.,.,.,.
Cc1nnc(NC(=O)c2sc3ccccc3c2Cl)s1,?,.,.,.,.,.
COc1ccc2c(C(=O)CCl)c[nH]c2c1,3.26µM,2.59µM,.,14.1µM,/,6.31µM
O=C(Cn1nnc(-c2ccc(CN3CCOCC3)cc2)n1)Nc1nc(-c2ccccc2)cs1,21µM,?,.,13µM,.,.
CCOC(=O)c1c(C)[nH]c(C(=O)COc2ccc3ccc(=O)oc3c2)c1C,.,?,.,.,22µM,.
COc1ccc(C(C)=O)cc1OCc1ccccc1,?,.,.,.,/,.
COc1ccccc1C(=O)N1CCOc2ccc(C(C)(O)CCn3cccn3)cc2C1 (stereo unspecified),.,.,/,/,/,/
CC1(C)CC(=O)C2=C(C1)N(c1ccccc1)C(N)=C(C#N)C2c1ccccc1 (stereo unspecified),.,.,-50,.,.,.
Cc1nc(N2CCN(c3ccccn3)CC2)c2c(C)c(C(=O)Nc3c(F)cc(F)cc3Br)sc2n1,13µM,16µM,.,.,.,.
CCOC(=O)CC(=O)CSc1nc(-c2cccnc2)ccc1C#N,3.5µM,?,.,.,.,.
COc1ccc(NC(=O)C(c2ccc(OC)cc2)n2c(=O)c(-c3ccco3)nc3ccccc32)cc1 (stereo unspecified),?,?,.,/,/,/
CCOc1cc(/C=C/c2cccc[n+]2C)ccc1OCC(=O)Nc1ccc(C)cc1,16µM,21µM,-71,.,/,.
O=C(Cn1c(=O)c2cc(Cl)ccc2n2nncc12)Nc1ccccc1,.,.,/,.,.,.
CC(C)NC(=O)C1(C)CCN1C(=O)Cc1ccc(-c2ccccc2)cc1 (stereo unspecified),13µM,16.4µM,.,.,/,.
COc1ccc(C2CC(c3ccccc3)Oc3ccc(C(C)(C)C)cc32)cc1 (stereo unspecified),/,/,/,.,.,.
CC1(C)OC(=O)C2=C(C[C@@H](CCc3ccccc3)O[C@@H]2c2ccc(F)cc2)O1,16µM,?,.,/,/,/
Cc1ccc(-c2nc(-c3ccccn3)no2)cc1[N+](=O)[O-],23µM,?,.,.,/,.
Cc1cc2nn(-c3ccc(F)cc3)nc2cc1N,.,.,.,?,/,.
SMILES,DT40 TDP1 no CPT,DT40 TDP1 CPT,IL1B secr inh,TGFb SMAD3 inh,TDP1 block,HepG2 viability
O=C(NCCCN1CCOCC1)c1nn(-c2ccccc2)c(=O)c2ccccc12,.,.,.,.,.,.
COCC(=O)N1CCCC(C(=O)c2ccc(-c3ccccc3)cc2)C1 (stereo unspecified),?,?,.,.,/,.
COc1ccc(C(=O)Nc2cccc(OCc3cc(=O)n4c5c(sc4n3)CCCC5)c2)cc1,.,.,/,.,.,.
CC(C)C1CC(CCNCc2ccc3c(c2)OCO3)(c2ccccc2)CCO1 (stereo unspecified),?,?,-69,?,/,.
CC(=O)Oc1ccc(Cn2c(C)c(C(=O)NCc3ccc4c(c3)OCCO4)sc2=O)cc1,16µM,?,.,.,/,.
COc1cc(NC(=O)c2cc3c(Cl)nc4ccccc4c3s2)cc(OC)c1OC,8.2µM,10.3µM,.,.,.,.
Cc1ccccc1S(=O)Cc1ccc(C(=O)NCc2ccccc2Cl)o1 (stereo unspecified),?,20.6µM,/,.,.,.
O=C(O)c1ccc(Sc2nnc3ccccn23)c([N+](=O)[O-])c1,.,.,.,.,.,.
O=C(CNc1cccc([N+](=O)[O-])c1)NC(=O)NC1CCCCC1,?,14.6µM,-51.9,.,.,.
Cc1ccc(S(=O)(=O)C(C)C(=O)c2ccc3c(c2)OCCO3)cc1 (stereo unspecified),.,.,.,.,.,.
CC(=O)Nc1ccc(S(=O)(=O)N2CCC(c3nc4ccc(C)cc4[nH]3)CC2)cc1,?,?,.,?,.,.
O=c1c2ccccc2oc2ccc(NCCCN3CCOCC3)cc12,.,?,-53,.,/,.
O=C(c1ccc(Cl)c(Cl)c1)N1CCC(=O)N([C@H](COCc2ccccc2)Cc2ccccc2)CC1,18µM,21µM,.,/,/,/
Cc1ccc(C)c(CN2C[C@H](Sc3nc4ccccc4[nH]3)C[C@H]2C(=O)N2CCCN(C)CC2)c1,.,.[9.04 µM],/,/,/,/
COc1cc(F)ccc1-c1cc(C(=O)NCc2ccc(C(F)(F)F)cc2)[nH]n1,?,?,.,?,/,.
COCc1cc(C)nc(SCC(=O)Nc2ccc(C)c(C)c2)c1C#N,.,.,.,.,.,.
O=C(NCCN1CCN(C(=O)c2cccc(Br)c2)CC1)C(=O)Nc1ccc(Br)cc1,26µM,13µM,.,.,.[0.0935 µM],.
O=C(COC(=O)c1ccc(F)cc1F)NCc1ccc2c(c1)OCO2,.,.,.,.,.,.
O=[N+]([O-])c1ccc(CN2CCN(Cc3c[nH]c4ccccc34)CC2)cc1,?,?,-69,.,.,.
O=C(COC(=O)C1COc2ccccc2O1)Nc1ccccc1OC(F)F (stereo unspecified),.,.,.,.,.,.
O=C(NCCc1ccccc1)c1ccc2c(c1)S(=O)(=O)c1ccccc1C2=O,13µM,?,.,?,/,.
CCCCOc1ccccc1C1C(C(=O)OC)=C(C)N(C)C(C)=C1C(=O)OC,23µM,?,.,?,.,.
COc1ccc(C(CC(=O)c2ccccc2)S(=O)(=O)c2ccc(C)cc2)cc1 (stereo unspecified),14µM,?,.,.,.,.
CC(C)c1nc(N2CCN(C(=O)c3ccccc3)CC2)c(C#N)c2c1COC(C)(C)C2,?,?,.,.,.,.
C/C(CCN1CCc2nc(-c3ccccc3)c(-c3ccccc3)cc2C1)=N\O[C@@H](C)CN1CCCc2nc(C)c(C)cc21,/,/,/,/,.[21 µM],/
CCOC(=O)C/C(C)=N/NC(=O)CN(c1ccc(Br)cc1)S(=O)(=O)c1ccccc1,.,.,.,?,.,.
